# Screens as filed in PubChem BioAssay.
# An excerpt weighted towards active compounds, which were near 1.6% of everything screened.
# PrPC surface inh: cell surface PrPC inhibition, primary TR-FRET screen; 370,000 compounds, 0.43% hits; TR-FRET read-out; inhibition, % at 13.8 µM; in the data active means inhibition above about 24%
# SSB-PriA inh: inhibitors of Klebsiella pneumoniae PriA binding to SSB C-terminal tail; AlphaScreen SSBct-PriA binding, biotinylated peptide; inhibition, % at 33 µM; 430,000 compounds, 0.6% hits; AID 1272365; in the data active means inhibition mostly above about 37%, no sharp cut-off; inactive means mostly below about 20%
# Vc quorum ag-1: induces V. cholerae light production without autoinducers. V. cholerae BH1578 lux reporter, luminescence, 6 h. activation, % at 18.7 µM. 350,000 compounds, 0.16% hits. AID 588436; in the data active means activation mostly above about 9.7%, no sharp cut-off
# 3CLpro inhibitor: SARS-CoV 3CLpro protease inhibition. recombinant SARS-CoV 3CLpro, quenched FRET peptide cleavage. inhibition, % at 6 µM. 290,000 compounds, 0.14% hits; in the data active means inhibition above about 12%
# PfHsp40 yeast: compounds rescuing yeast from Plasmodium falciparum HSP40 toxicity | 340,000 compounds, 0.68% hits | S. cerevisiae expressing PfHsp40, growth rescue, ATP luminescence | AID 504582 | growth rescue, % at 12.5 µM; in the data active means growth rescue above about 28%, passing the limit was not always enough;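 further: yeast W303a lacking pdr1 and pdr3 grown in galactose medium; growth measured after three days at 30 °C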
# PrP 5UTR inh: inhibition of PrP 5' UTR reporter expression. cell-based PrP 5' UTR mRNA reporter, plate reader. inhibition, % (concentration not given with the values). 340,000 compounds, 0.35% hits; in the data active means inhibition above about 52%
# Vc quorum ag-2: induces V. cholerae light production without autoinducers; activation, % at 50 µM; AID 602243; 620 tested, under 10 active; shares compounds with Vc quorum ag-1; V. cholerae BH1578 lux reporter, luminescence, 6 h; call rule not given here
# HeLa 24h tox: kills HeLa cells within 24 hours. shares compounds with Vc quorum ag-1. HeLa viability, CellTiter-Glo ATP luminescence. activity change, negative = cytotoxicity, % at 35 µM. 25 tested, under 10 active. AID 624140;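 active means signal drop with fitted half-maximal concentration at or below twice the highest valid dose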
# A number is an active result; n = inactive; x = not tested or not shown.
SMILES,PrPC surface inh,SSB-PriA inh,Vc quorum ag-1,3CLpro inhibitor,PfHsp40 yeast,PrP 5UTR inh,Vc quorum ag-2,others
O=C(Nc1nc(-c2ccccn2)cs1)c1cc(F)cc(F)c1,x,n,x,x,x,x,x,
O=C(NNC(=S)NC(=O)c1ccccc1)c1cccnc1,n,n,n,n,n,n,x,
CCOC(=O)c1c(NC(=O)c2cccs2)sc(C)c1CC,n,n,114,n,n,n,n,
Nc1nc(Cl)cc(NCCc2ccc(O)cc2)n1,n,n,n,n,n,n,x,
CC(C(=O)NCCCn1ccnc1)(c1ccccc1)c1ccccc1,n,n,n,n,n,n,x,
O=[N+]([O-])c1ccc(S(=O)(=O)NCC(c2cccnc2)N2CCc3ccccc32)cc1 (stereo unspecified),n,n,n,x,n,n,n,
Cc1nn(CC(O)CN2c3ccccc3Sc3ccccc32)c(C)c1Br (stereo unspecified),n,n,25,n,n,n,n,
O=C(NC[C@@H](c1cccnc1)N1CCc2ccccc2C1)C(=O)Nc1ccc2c(c1)OCCO2,x,n,x,x,x,x,x,
Cc1cc(C)n(CC(=O)Nc2ccc(C)c(C)c2)n1,x,n,x,x,x,x,x,
CC(C)Oc1ccc(OCCCN2CCCCCC2)cc1,n,n,n,n,n,n,n,
COc1ccc(OCC(=O)NNC(=S)NC(=O)C2CC2)cc1,n,n,n,n,n,n,x,
CC1(C(=O)N2CCN(c3ccc([N+](=O)[O-])cc3)CC2)CC1(Cl)Cl (stereo unspecified),n,n,n,n,n,n,n,
Cc1ccc(C(=O)N(Cc2nnc(-c3ccccc3Cl)o2)C2CC2)o1,n,x,n,x,x,x,x,
CC(=O)c1sc(NC(=O)c2ccn(C)n2)nc1C,x,n,x,x,x,x,x,
COc1cccc(NC(=O)C2CC(=O)OC23CCOC(C)(C)C3)c1 (stereo unspecified),n,n,n,n,n,n,n,
O=C(c1ccc2ncsc2c1)N(CCc1cccs1)C1CC1,x,n,x,x,x,x,x,
CC(C)CCN1CC(C(=O)N2CCN(c3ccc(F)cc3)CC2)CC1=O (stereo unspecified),n,n,17,n,n,n,n,
CC(=O)c1ccc(S(=O)(=O)Nc2cc(-c3nc4cccnc4s3)ccc2C)cc1,x,n,x,x,x,x,x,
CCCCCCC(=NNS(C)(=O)=O)c1ccccc1,x,n,x,x,x,x,x,
O=C(COc1ccc(Br)cc1Br)NC(=S)Nc1cccc(CO)c1,n,n,n,n,n,n,x,
CN(CC(=O)Nc1ccccc1Cl)C(=O)c1cccc(-n2cccc2)c1,n,n,n,x,n,n,n,
COc1cc(C)c(C)cc1S(=O)(=O)Nc1ccc2c(c1)N(C)C(=O)C(C)(C)CO2,x,n,x,x,x,x,x,
COc1ccc(S(=O)(=O)Nc2ccc(S(=O)(=O)N3CCOCC3)cc2)cc1C,n,n,18,n,n,n,n,
COc1ccc(-c2cc(CCCC(=O)NCCc3cc(OC)ccc3OC)no2)cc1,n,n,n,n,n,x,n,
O=c1c2c3c(sc2ncn1Cc1ccc(F)cc1)CCC3,n,n,n,n,n,n,n,
SMILES,PrPC surface inh,SSB-PriA inh,Vc quorum ag-1,3CLpro inhibitor,PfHsp40 yeast,PrP 5UTR inh,Vc quorum ag-2,others
Oc1c(C(Nc2ccccn2)c2ccccc2F)ccc2cccnc12 (stereo unspecified),x,n,x,x,x,x,x,
CN1C(=O)C(C)(C)COc2cc(NC(=O)Nc3cccc(Cl)c3)ccc21,x,n,x,x,x,x,x,
COc1cccc2sc(N(C[C@H]3CCCO3)C(=O)CCSc3ccc(F)cc3)nc12,x,n,x,x,x,x,x,
O=C(Nc1ccc(N2CCCS2(=O)=O)cc1)c1ccc2c(c1)OCO2,x,n,x,x,x,x,x,
Cc1nc2ccc(C(=O)OCC(=O)N(C)c3ccccc3)cc2nc1C,n,n,n,x,n,n,n,
CC(=O)c1c(N2CCC(C(N)=O)CC2)nc(=S)n(-c2ccccc2)c1C,n,n,n,n,n,n,n,
CCS(=O)(=O)N1CCN(C(=O)CCC2CCCC2)CC1,n,n,28,n,n,n,n,
CC(=O)c1ccc(S(=O)(=O)Nc2cccc(-c3ccc4nncn4n3)c2)cc1,n,n,23,n,n,n,n,
Cc1ccccc1NC(=O)Cc1nc(COC(=O)c2ccccn2)cs1,n,n,n,x,n,n,n,
COc1ccc(NC(=O)COc2cccc3c2CCNC3=O)cc1,n,n,27,x,n,n,n,
C=CCN(CC=C)S(=O)(=O)c1ccc(C(=O)Nc2sc3c(c2C(N)=O)CCN(C(=O)OCC)C3)cc1,x,n,x,x,x,x,x,
COc1cc(NC(=O)Cc2cccs2)ccc1-n1cnnn1,n,n,n,n,n,n,n,
CCC(C)n1cnc2c(=O)oc3ccccc3c21 (stereo unspecified),n,n,114,n,n,n,n,
O=C(CNC(=O)c1ccncc1)Nc1ccc(F)c(F)c1,n,n,n,n,n,n,n,
CC(C)(C)OC(=O)N1CCNC(=O)C1CC(=O)OCCOc1ccccc1 (stereo unspecified),x,n,x,x,x,x,x,
CCOC(=O)c1c(-c2ccccc2)csc1NC(=O)c1nn(CC)cc1Br,n,n,n,n,n,n,n,
CS(=O)(=O)c1ccc2nc(NC(=O)c3ccccc3)sc2c1,n,n,n,n,n,n,x,
Cc1ccc(NC(=O)NCC2CC2(Cl)Cl)cc1 (stereo unspecified),n,n,n,n,n,n,x,
CSc1ccccc1NC(=O)COc1ccc(S(=O)(=O)N2CCCC2)cc1,n,n,n,n,n,n,n,
Cn1c(Cn2cnc(Cl)c2Cl)nc2ccccc21,n,n,17,n,n,n,n,
COCCN(Cc1ccoc1)C(=O)c1c(C)nc2ccccn12,x,n,x,x,x,x,x,
OCCn1c(SC2CCCCC2)nc2ccccc21,n,n,17,n,n,n,n,
COC(C(=O)Nc1ccccc1C(=O)N1CCOCC1)c1ccccc1 (stereo unspecified),n,n,n,n,n,n,n,
O=C(NN=Cc1coc2ccccc2c1=O)c1cc(Br)ccc1O,x,n,x,x,x,x,x,
Cc1ccc(NC(=O)C(C)N2C(=O)C3CC=C(Cl)CC3C2=O)cc1 (stereo unspecified),n,n,n,n,n,n,x,
SMILES,PrPC surface inh,SSB-PriA inh,Vc quorum ag-1,3CLpro inhibitor,PfHsp40 yeast,PrP 5UTR inh,Vc quorum ag-2,others
CCOc1ccc(Nc2nc3c(c(=O)[nH]2)CCCC3)cc1,n,n,145,n,n,n,n,
CCn1nnc(NCc2ccc(C)cc2)n1,x,x,x,x,x,x,x,HeLa 24h tox=n
O=C(NC1CCCCC1)C(=O)c1c[nH]c2ccccc12,n,n,474,n,n,n,n,
COc1ccc(-c2oc(=O)c3cc(OC)c(OC)cc3c2/C=C/c2ccc(OC(C)=O)cc2)cc1,n,n,n,x,n,n,x,
CCOC(=O)c1c(NC(=O)c2cc(-c3cccc(O)c3)on2)sc(C(C)=O)c1C,n,n,n,n,n,n,x,
CCOC(=O)c1ccccc1N/C=C(/C#N)c1nc(-c2ccc(Cl)c(Cl)c2)cs1,x,n,x,x,x,x,x,
